Data on 8 molecules can be found in PubChem BioAssay (Tox21).

Where “and” joins values, the source holds several entries; their conditions need not be identical. Equal values may be shown once. Inconclusive results are not listed. Where a structure was tested more than once in an assay, its records may differ in their call. Calls of active or inactive are those of the source. Unless noted, calls come from the whole dose curve; as a rule, active = well fitted curve in the direction sought with a large enough effect in the repeat runs; inconclusive = weak or mixed curves; inactive = no such curve, though single readings can be large; an effect the other way counts as inactive or inconclusive.

Assay [1] concerns the target Thyrotropin-releasing hormone receptor (Homo sapiens) (UniProt P34981). Briefly: qHTS assay to identify small molecule agonists of the thyrotropin-releasing hormone receptor (TRHR) signaling pathway (AID 1346891; calls by dose curve; note: series mostly up to about 58 µM). An outline of the steps: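 HEK293 cells expressing TRHR plated 18 h at 37 C/5% CO2, calcium dye-loaded 2 h at 37 C, then compound added (agonist mode); kinetic calcium fluorescence read 3 min at 1 s intervals; 15 concentrations in triplicate.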

Assay [2] is described as follows: Human pregnane X receptor (PXR) small molecule agonists, qHTS cell viability counter screen (AID 1346977). Note: nearly all actives have a fitted effect of over 50% in size. In outline:
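PXR-Luc HepG2 cells (2,000/well, 5% charcoal-stripped FBS) preincubated 5 hr, then exposed to compounds 24 hr at 37 C. Viability read in the same wells by CellTiter-Fluor fluorescence, reagent added at 23 hr, 1 hr incubation.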

Assay [3] in a line: Caspase-3/7 induction in HepG2 cells by small molecules, qHTS assay (AID 1346978). Note: nearly all actives have a fitted effect of over 15% in size. In outline:
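Wild-type HepG2 cells (2,000/well) were settled 5 h at 37 C, 5% CO2, then exposed to compounds in DMSO for 17 h. Caspase-3/7 activity was read by luminescence 30 min after adding Caspase-Glo 3/7 reagent at room temperature.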

A short description of assay [4]: Caspase-3/7 induction in CHO-K1 cells by small molecules, qHTS cell viability counter screen (AID 1346979). Note: nearly all actives have a fitted effect of over 35% in size. An outline of the steps: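 Wild-type CHO-K1 cells (1,500/well) treated with compound after 5 h plating; after 16 h at 37C, viability read as CellTiter-Fluor fluorescence following 1 h reagent incubation, in the same wells as the caspase read.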
Assay [5] in a line: Caspase-3/7 induction in CHO-K1 cells by small molecules, qHTS assay (AID 1346980). Note: nearly all actives have a fitted effect of over 15% in size. An outline of the steps: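 Wild-type cells were seeded at 1,500 per well and settled 5 hr at 37 C, 5% CO2, then exposed to DMSO-dissolved compounds for 17 hr. Caspase-Glo 3/7 reagent was added, and luminescence was read after 30min at room temperature.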
The nature of assay [6]: Caspase-3/7 induction in HepG2 cells by small molecules, qHTS cell viability counter screen (AID 1346981). Note: series mostly up to about 92 µM; nearly all actives have a fitted effect of over 30% in size. An outline of the steps: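 CellTiter-Fluor fluorescence measured viability in the same wells used for Caspase-Glo 3/7. HepG2 (wild type) at 2,000 cells/well were pre-incubated 5 hr, dosed, and given reagent at 16 hr, with 1 hr further at 37C.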
For assay [7], the target named is Nuclear receptor subfamily 1 group I member 2 (Homo sapiens) (UniProt O75469). The assay can be described thus: Human pregnane X receptor (PXR) small molecule agonists, qHTS assay (AID 1346982). Note: nearly all actives have a fitted effect of over 35% in size. Note: potency is the fitted concentration of half-maximal effect. In outline: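 Agonist mode: luminescence from ONE-Glo after 24 h compound exposure at 37C in HepG2 cells carrying hPXR-responsive CYP3A4 luciferase, plated in charcoal-stripped serum medium 5 h beforehand.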

The target in assay [8] is Cytochrome P450 2D6 (Homo sapiens) (UniProt P10635). Briefly: Cytochrome P450 Family 2 Subfamily D Member 6 (CYP2D6) small molecule antagonists: luciferase reporter qHTS assay (AID 1671196). Note: nearly all actives have a fitted effect of over 50% in size. Note: potency is the fitted concentration of half-maximal effect. An outline of the steps:
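CYP2D6 activity was followed as luminescence from its luciferin product after a 1 h NADPH-driven reaction at room temperature. Enzyme-substrate mix and compound were pre-incubated for 10 min, and the signal was read 20 min after adding detection reagent.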

Assay [9] concerns the target Cytochrome P450 2C19 (Homo sapiens) (UniProt P33261). Briefly: Cytochrome P450 Family 2 Subfamily C Member 19 (CYP2C19) small molecule antagonists: luciferase reporter qHTS assay (AID 1671197). Note: nearly all actives have a fitted effect of over 65% in size. Note: potency is the fitted concentration of half-maximal effect. In outline:
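Light output is proportional to CYP2C19 activity: proluciferin substrate is converted to luciferin, then detected by a luciferin detection reagent that also stops the 1 h, 37C NADPH-driven reaction. Ketoconazole serves as positive control.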

Assay [10] addresses Cytochrome P450 2C9 (Homo sapiens) (UniProt P11712). Briefly: Cytochrome P450 Family 2 Subfamily C Member 9 (CYP2C9) small molecule antagonists: luciferase reporter qHTS assay (AID 1671198). Note: nearly all actives have a fitted effect of over 50% in size. Note: potency is the fitted concentration of half-maximal effect. In outline: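 CYP2C9 activity was measured with a P450-Glo proluciferin substrate. Enzyme–substrate mix was held with compound for 10 min at room temperature, then NADPH regeneration solution was added for 1 h at 37C. Luciferin product was read as luminescence.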

The target in assay [11] is Cytochrome P450 1A2 (Homo sapiens) (UniProt P05177). Briefly: Cytochrome P450 Family 1 Subfamily A Member 2 (CYP1A2) small molecule antagonists: luciferase reporter qHTS assay (AID 1671199). Note: nearly all actives have a fitted effect of over 50% in size. Note: potency is the fitted concentration of half-maximal effect. In outline:
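Luminescence from luciferin formed by CYP1A2 from a proluciferin substrate, read 20 min after detection reagent. Compound was pre-incubated 10 min with enzyme-substrate, and reaction started with NADPH regeneration solution for 1 h at room temperature; furafylline control.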

Assay [12] has as its target Voltage-gated inwardly rectifying potassium channel KCNH2 (Homo sapiens) (UniProt Q12809). The assay can be described thus: Human Ether-a-go-go-Related Gene (hERG) channel small molecule antagonists: fluorescence cell-based qHTS assay (AID 1671200). An outline of the steps:
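hERG-U2OS cells plated overnight at 37 C, loaded with FluxOR II dye 1 h at RT in dark; after 10 min, thallium stimulus added. Fluorescence (480/540 nm) read kinetically for 2 min at 1 s intervals.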

Assay [13] concerns the target Cytochrome P450 3A4 (Homo sapiens) (UniProt P08684). The assay can be described thus: Cytochrome P450 Family 3 Subfamily A Member 4 (CYP3A4) small molecule antagonists: luciferase reporter qHTS assay (AID 1671201). In outline:
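P450-Glo CYP3A4 luminescent assay: compounds preincubated 10 min at room temperature with enzyme and proluciferin substrate, NADPH regeneration added, 1 h room-temperature reaction, stopped with luciferin detection reagent; luminescence read after 20 min. Ketoconazole positive control.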

Assay [14] addresses Nuclear receptor subfamily 1 group I member 2 (Rattus norvegicus) (UniProt Q9R1A7). The assay can be described thus: Rat pregnane X receptor (rPXR) activation by small molecules, qHTS assay (AID 1346983). Note: nearly all actives have a fitted effect of over 20% in size. The conditions noted are these: rPXR luciferase reporter cells, One-Glo luminescence, 24 h; stronger effect = higher value. An outline of the steps:
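Cell-based rPXR luciferase reporter assay, 2,000 cells per well, rested 5hr at 37 C before compound addition in DMSO, then 24 hr at 37 C. One-Glo reagent was added and luminescence read after 30 min at room temperature.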

The target of assay [15] is Nuclear receptor subfamily 1 group I member 2 (Homo sapiens) (UniProt O75469). Briefly: CYP3A4 induction through human pregnane X receptor (PXR) by small molecules, qHTS assay (AID 1346984). Note: nearly all actives have a fitted effect of over 40% in size. Note: potency is the fitted concentration of half-maximal effect. An outline of the steps: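 Read-out is luminescence after One-Glo addition, following a 3 hr, 37C incubation with Luciferin-IPA CYP3A4 substrate (3uM final). Before that, compounds were on DPX-2 cells (HepG2 co-transfected with PXR element plus CYP3A4-promoter luciferase) for 24 hr at 37C.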

Assay [16] has the same target. The assay can be described thus: Human pregnane X receptor (PXR) activation by small molecules, qHTS assay (AID 1346985). Note: nearly all actives have a fitted effect of over 40% in size. In outline: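 DPX-2 cells (HepG2 co-transfected with a PXR response element and a CYP3A4-promoter luciferase construct) were seeded at 2,000 per well, rested 5 hr at 37C, then exposed to DMSO-dissolved compounds for 24 hr. Activation was read as luciferase luminescence.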
% is set by controls: 0 for no effect and ±100 for the full control effect.

Chain of Thyrotropin-releasing hormone receptor (Homo sapiens) (P34981 whole entry, looked up): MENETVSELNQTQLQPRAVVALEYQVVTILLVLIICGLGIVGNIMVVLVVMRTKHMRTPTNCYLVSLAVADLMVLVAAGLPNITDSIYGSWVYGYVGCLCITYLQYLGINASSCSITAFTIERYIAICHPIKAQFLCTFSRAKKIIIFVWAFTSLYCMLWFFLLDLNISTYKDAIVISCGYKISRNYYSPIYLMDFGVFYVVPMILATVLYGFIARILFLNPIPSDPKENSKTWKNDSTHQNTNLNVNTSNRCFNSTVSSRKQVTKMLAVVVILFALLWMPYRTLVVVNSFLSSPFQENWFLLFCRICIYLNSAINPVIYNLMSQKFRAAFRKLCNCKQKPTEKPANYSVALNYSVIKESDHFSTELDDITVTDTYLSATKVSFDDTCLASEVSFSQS
Chain of Cytochrome P450 3A4 (Homo sapiens) (P08684 whole entry, looked up): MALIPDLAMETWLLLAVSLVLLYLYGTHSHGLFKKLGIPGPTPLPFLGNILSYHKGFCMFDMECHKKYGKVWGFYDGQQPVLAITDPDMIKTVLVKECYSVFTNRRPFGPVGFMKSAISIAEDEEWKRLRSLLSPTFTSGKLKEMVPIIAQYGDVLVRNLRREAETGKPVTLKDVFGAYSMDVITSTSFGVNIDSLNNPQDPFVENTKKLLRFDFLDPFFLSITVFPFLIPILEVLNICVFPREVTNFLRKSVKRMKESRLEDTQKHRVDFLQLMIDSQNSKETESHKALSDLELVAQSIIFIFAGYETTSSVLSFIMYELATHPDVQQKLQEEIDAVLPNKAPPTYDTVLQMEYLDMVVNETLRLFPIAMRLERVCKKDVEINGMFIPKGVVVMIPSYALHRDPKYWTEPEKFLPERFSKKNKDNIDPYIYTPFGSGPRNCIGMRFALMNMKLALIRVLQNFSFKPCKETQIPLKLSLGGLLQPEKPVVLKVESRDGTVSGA
Chain of Cytochrome P450 2D6 (Homo sapiens) (P10635 whole entry, looked up): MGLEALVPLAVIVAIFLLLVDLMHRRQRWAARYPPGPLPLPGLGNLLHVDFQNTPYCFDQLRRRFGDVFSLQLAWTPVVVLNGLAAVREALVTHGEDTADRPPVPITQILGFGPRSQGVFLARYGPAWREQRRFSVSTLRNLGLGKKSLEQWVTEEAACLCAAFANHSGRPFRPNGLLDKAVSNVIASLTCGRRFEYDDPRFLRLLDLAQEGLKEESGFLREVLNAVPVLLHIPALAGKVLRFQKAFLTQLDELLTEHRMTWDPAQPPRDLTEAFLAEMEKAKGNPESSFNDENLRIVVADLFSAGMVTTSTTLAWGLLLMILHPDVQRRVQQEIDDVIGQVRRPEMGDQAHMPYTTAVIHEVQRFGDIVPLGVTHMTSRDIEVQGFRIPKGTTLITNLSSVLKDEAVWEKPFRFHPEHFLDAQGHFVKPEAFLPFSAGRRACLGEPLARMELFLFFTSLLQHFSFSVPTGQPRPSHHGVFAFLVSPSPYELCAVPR
Chain of Voltage-gated inwardly rectifying potassium channel KCNH2 (Homo sapiens) (Q12809 whole entry, looked up): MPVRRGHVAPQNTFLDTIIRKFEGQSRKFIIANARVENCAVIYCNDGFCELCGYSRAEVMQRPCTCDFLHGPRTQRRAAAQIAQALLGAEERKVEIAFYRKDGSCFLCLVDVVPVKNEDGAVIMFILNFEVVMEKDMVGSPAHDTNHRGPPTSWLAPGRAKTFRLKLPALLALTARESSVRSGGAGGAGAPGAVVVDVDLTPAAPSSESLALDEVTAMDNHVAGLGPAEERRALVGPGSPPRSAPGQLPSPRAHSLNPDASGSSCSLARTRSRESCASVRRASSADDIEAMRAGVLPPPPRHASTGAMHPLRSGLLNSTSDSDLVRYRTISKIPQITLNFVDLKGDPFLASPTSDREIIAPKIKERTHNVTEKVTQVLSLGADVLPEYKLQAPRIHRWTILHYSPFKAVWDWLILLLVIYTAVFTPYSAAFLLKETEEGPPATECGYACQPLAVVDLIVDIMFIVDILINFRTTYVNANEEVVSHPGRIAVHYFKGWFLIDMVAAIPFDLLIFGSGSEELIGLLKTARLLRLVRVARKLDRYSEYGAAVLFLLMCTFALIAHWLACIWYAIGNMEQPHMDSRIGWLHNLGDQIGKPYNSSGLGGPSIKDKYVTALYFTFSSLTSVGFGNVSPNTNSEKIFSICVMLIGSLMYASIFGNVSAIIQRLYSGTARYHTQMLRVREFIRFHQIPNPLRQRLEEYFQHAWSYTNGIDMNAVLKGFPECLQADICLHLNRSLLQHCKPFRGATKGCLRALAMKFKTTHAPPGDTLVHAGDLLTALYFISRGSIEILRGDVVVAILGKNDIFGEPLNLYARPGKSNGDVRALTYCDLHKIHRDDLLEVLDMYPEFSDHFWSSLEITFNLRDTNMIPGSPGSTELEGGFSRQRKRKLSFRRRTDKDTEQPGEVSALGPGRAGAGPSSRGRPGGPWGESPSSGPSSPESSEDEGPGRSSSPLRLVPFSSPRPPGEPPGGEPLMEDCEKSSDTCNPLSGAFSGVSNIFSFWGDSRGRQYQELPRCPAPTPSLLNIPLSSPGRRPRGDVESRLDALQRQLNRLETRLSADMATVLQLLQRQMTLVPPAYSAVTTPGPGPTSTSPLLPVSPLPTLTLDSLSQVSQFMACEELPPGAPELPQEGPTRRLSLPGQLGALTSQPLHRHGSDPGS
Chain of Cytochrome P450 2C9 (Homo sapiens) (P11712 whole entry, looked up): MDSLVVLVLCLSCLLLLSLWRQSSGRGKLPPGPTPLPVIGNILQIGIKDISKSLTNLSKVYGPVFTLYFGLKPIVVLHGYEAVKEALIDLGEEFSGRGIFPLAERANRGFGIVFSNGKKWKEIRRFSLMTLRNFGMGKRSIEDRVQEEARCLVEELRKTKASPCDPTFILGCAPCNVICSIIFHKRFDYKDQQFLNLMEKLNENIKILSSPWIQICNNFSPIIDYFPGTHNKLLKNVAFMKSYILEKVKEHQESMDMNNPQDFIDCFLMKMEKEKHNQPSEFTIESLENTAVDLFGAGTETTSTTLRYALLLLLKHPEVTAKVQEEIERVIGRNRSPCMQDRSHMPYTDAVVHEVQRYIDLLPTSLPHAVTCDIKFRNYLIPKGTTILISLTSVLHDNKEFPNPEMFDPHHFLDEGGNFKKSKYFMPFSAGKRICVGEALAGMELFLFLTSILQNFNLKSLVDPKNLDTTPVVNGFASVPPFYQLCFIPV
Chain of Cytochrome P450 2C19 (Homo sapiens) (P33261 whole entry, looked up): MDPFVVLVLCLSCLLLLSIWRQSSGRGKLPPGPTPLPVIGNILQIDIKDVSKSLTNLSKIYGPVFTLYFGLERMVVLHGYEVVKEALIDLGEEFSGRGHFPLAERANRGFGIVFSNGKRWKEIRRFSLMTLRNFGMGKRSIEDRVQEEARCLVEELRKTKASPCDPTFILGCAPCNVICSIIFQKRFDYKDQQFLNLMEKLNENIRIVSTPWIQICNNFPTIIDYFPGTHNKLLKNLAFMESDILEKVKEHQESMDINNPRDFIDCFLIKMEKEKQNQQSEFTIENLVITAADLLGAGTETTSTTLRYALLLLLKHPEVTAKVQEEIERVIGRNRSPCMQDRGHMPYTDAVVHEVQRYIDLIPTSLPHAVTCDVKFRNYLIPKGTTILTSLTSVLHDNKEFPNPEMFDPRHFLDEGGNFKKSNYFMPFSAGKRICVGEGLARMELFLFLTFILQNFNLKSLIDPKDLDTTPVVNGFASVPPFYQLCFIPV
Chain of Nuclear receptor subfamily 1 group I member 2 (Homo sapiens) (O75469 whole entry, looked up): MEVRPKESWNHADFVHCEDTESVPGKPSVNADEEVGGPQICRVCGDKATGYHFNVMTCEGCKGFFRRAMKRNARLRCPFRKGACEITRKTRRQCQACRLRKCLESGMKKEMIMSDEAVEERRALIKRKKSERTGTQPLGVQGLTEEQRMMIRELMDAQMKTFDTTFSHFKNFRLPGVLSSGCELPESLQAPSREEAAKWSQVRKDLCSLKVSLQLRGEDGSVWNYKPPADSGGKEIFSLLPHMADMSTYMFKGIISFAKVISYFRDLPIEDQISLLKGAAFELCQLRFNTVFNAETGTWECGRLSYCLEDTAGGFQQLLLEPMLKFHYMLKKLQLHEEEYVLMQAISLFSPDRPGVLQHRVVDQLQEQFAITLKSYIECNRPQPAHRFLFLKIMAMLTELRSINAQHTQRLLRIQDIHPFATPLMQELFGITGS
Chain of Nuclear receptor subfamily 1 group I member 2 (Rattus norvegicus) (Q9R1A7 whole entry, looked up): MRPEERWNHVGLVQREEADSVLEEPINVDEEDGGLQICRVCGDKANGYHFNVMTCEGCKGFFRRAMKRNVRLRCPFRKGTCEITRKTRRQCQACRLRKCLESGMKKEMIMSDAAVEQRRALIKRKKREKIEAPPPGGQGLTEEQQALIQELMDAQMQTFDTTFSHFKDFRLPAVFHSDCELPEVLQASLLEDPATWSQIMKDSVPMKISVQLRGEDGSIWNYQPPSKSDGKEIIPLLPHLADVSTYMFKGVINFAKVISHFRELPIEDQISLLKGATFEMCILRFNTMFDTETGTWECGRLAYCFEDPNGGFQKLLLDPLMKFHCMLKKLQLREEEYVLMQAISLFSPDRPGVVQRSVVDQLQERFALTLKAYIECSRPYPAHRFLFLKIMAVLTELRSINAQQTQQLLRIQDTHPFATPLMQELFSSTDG
Chain of Cytochrome P450 1A2 (Homo sapiens) (P05177 whole entry, looked up): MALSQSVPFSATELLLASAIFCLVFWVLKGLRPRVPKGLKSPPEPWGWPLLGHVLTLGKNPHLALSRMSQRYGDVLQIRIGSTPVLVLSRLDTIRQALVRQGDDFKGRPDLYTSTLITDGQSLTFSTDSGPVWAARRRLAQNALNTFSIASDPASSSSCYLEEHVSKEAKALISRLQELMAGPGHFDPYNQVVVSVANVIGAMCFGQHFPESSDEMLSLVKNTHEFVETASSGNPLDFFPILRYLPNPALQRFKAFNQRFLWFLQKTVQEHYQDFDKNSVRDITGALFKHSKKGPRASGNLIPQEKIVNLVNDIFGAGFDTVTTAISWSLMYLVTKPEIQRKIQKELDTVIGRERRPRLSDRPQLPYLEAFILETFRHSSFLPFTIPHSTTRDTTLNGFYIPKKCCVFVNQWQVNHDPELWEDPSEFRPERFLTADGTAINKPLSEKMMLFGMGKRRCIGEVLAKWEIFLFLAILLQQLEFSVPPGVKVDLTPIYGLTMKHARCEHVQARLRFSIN

With `O=C(O)c1ccc(C(=O)O)c(C(=O)O)c1`, the call in [1] and in [5] was inactive. In addition, the Potency result in assay [2], in [3], in assay [4], in assay [6], in assay [7] and in [8] was “inactive” in each case. The Potency result in [9], in assay [10], in assay [11], in assay [12] and in assay [13] was “inactive” each time.

Take `CC1(C)OC[C@@H]2O[C@@]3(C(=O)O)OC(C)(C)O[C@H]3[C@@H]2O1`: the result in [1], in [5] and in assay [16] was inactive. The Potency entry in assay [2], in [3], in assay [4], in [6], in assay [7] and in assay [15] was “inactive” in each case. For the same molecule, the Potency result in assay [8], in assay [9], in [10], in [11], in assay [12] and in [13] was “inactive” throughout. Moreover, in [14], the max activation was -1.74% (inactive).

Regarding `CC(C)CCCCCCCOC(=O)CCCCC(=O)OCCCCCCCC(C)C`, the molecule was classed as inactive in assay [1] and in [5]. The Potency result in [2], in assay [3], in assay [4], in assay [6], in assay [8] and in assay [10] was “inactive” in each case. Moreover, the Potency result in assay [11], in assay [12] and in [13] was “inactive” throughout. The Potency in assay [7] was 50.4 µM (active) and inactive; in assay [9], 92.8 µM (active) and inactive.

Regarding `OCc1ccccc1`, the outcome in assay [1], in assay [5] and in assay [16] was inactive. Also, the Potency result in [2], in assay [3], in assay [4], in assay [6], in [7] and in [15] was “inactive” throughout. The Potency entry in [8], in [11], in assay [12] and in assay [13] was “inactive” throughout. Besides, in assay [14], the max activation is -0.795% (inactive). In [9], the Potency was 35.1 µM (active).

Consider `O=C1C(c2[nH]c3ccccc3c2O)=Nc2ccccc21`, for which the molecule was classed as inactive in assay [1], in [5] and in assay [16]. The Potency entry in assay [2], in assay [3], in assay [4], in assay [6], in assay [7] and in assay [8] was “inactive” in each case. For the same molecule, the Potency entry in [9], in [10], in assay [12] and in [13] was “inactive” each time. Besides, the max activation in assay [14] was 3.64% (inactive). In addition, the Potency was 0.891 µM (active) in assay [15]; “inactive and 34.7 µM (active)” in [11].

Regarding `C=C(C)CNCC`, the result in [1] and in assay [5] was inactive. The Potency entry in assay [2], in [3], in assay [4], in assay [6], in assay [7] and in assay [9] was “inactive” each time. The Potency result in [10], in assay [11], in assay [12] and in assay [13] was “inactive” each time. Further, the Potency in assay [8] was 31.2 µM (active) and inactive.

For `CNC(=O)Oc1ccc2c(c1)[C@]1(C)CCN(C)[C@@H]1N2C`, the molecule was classed as inactive in [1], in assay [5] and in assay [16]. Besides, the Potency entry in assay [2], in assay [3], in assay [4], in assay [6], in [7] and in [15] was “inactive” each time. In addition, the Potency entry in assay [11], in assay [12] and in assay [13] was “inactive” each time. The max activation in [14] was -1.54% (inactive). Further, the Potency was 564 nM (active) and 977 nM (active) in assay [8]; 25.2 µM (active) and inactive in assay [9]; 71 µM (active) and inactive in [10].

As for `CN/C(=C\[N+](=O)[O-])NCCSCc1csc(CN(C)C)n1`, the molecule was called inactive in assay [1], in assay [5] and in assay [16]. Further, the Potency entry in assay [2], in [3], in assay [4], in assay [6], in assay [7] and in [15] was “inactive” each time. The Potency result in [10], in assay [11], in [12] and in assay [13] was “inactive” throughout. The max activation in assay [14] is -2.39% (inactive). In [8], the Potency was 35.6 µM (active) and inactive.
